Structures are written as SMILES. Inconclusive results are not listed. A number with no mark means an inactive call. The call rests on the fitted dose curve; in most records, active means well fitted inhibition curve with a large enough effect; inconclusive means small, poorly fitted or top-dose-only effect; inactive means flat fitted curve, though single readings scatter.
On the % scale 0 is the no-effect control and ±100 the full control effect.

The subject of the assay is KB-3-1. Put plainly: Cytotoxic Profiling of Annotated Libraries Using Quantitative High-Throughput Screening (AID 1296008). Further: nearly all actives have a fitted effect of over 60% in size. The note with it: Five cell lines viability, CellTiter-Glo ATP luminescence, 48-72 h; max response: stronger effect = lower value. The gist of the method:
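Cytotoxicity was measured as CellTiter-Glo ATP luminescence, read after 10 min at room temperature. Compound treatment of the cells lasted 48 or 72 hr at 37 degrees Celsius in a qHTS format.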
Take `O=C1/C(=C\c2cccs2)CCC/C1=C\c1cccs1`: the max response was 8.4%.
In the case of `COc1ccc([C@@H]2CC(=O)c3c(O)cc(O[C@@H]4O[C@H](CO[C@@H]5O[C@@H](C)[C@H](O)[C@@H](O)[C@H]5O)[C@@H](O)[C@H](O)[C@H]4O)cc3O2)cc1O`, the max response is -3.21%.
Turning to `COc1cc(C)c(/C=C/C(C)=C/C=C/C(C)=C/C(=O)O)c(C)c1C`, the max response was -4.57%.
To `CO[C@H]1O[C@@H]2O[C@@]3(C)CC[C@H]4[C@H](C)CC[C@@H]([C@H]1C)[C@@]24OO3` belongs 1.88%; to `Nc1ncnc2c1ncn2[C@H]1CC[C@@H](CO)O1`, -2.72%; to `C=C1C(CCl)(CCl)C2(Cl)C(Cl)C(Cl)C1(Cl)C2(Cl)Cl` (configuration not stated), 3.52%.
To `CC(C)c1nc(N(C)S(C)(=O)=O)nc(-c2ccc(F)cc2)c1/C=C/C(O)CC(O)CC(=O)O` (configuration not stated) belongs 0.926%; to `O=P(O)(O)OC[C@H]1O[C@](O)(COP(=O)(O)O)[C@@H](O)[C@@H]1O`, 1.63%; to `CCN(CC)C(=S)S`, 3.72%.
The figure for `NC(N)=NCC1COc2ccccc2O1` (configuration not stated) is -6.36%; for `CC(C)[C@@H]1CC[C@@H](C)C[C@H]1OC(=O)c1ccccc1O` it is -4.38%; for `OC[C@H]1O[C@@H]2O[C@H]3[C@H](O)[C@@H](O)[C@@H](O[C@H]4[C@H](O)[C@@H](O)[C@@H](O[C@H]5[C@H](O)[C@@H](O)[C@@H](O[C@H]6[C@H](O)[C@@H](O)[C@@H](O[C@H]7[C@H](O)[C@@H](O)[C@@H](O[C@H]1[C@H](O)[C@H]2O)O[C@@H]7CO)O[C@@H]6CO)O[C@@H]5CO)O[C@@H]4CO)O[C@@H]3CO` it is 3.87%.

(Values after PubChem BioAssay (NCATS).)
